Compounds without any hit were thinned out: in the full panel of roughly 79,000, 15% have a hit. A number with no mark means an inactive call. No stated cut-off is given here; in the data, active means growth inhibition above about 70%; inactive means the rest. Where a SMILES comes first, the peptide text is derived from it. [ ]: non-standard residue; d: D form. ξ: configuration not given here. ξV = CC(C)C(N)C(=O)O
Test: NCI Yeast Anticancer Drug Screen. Data for the mlh1 rad18 strain (AID 175)
Settings: S. cerevisiae mlh1 rad18 strain growth inhibition; at 50.0 µM; stronger effect = higher value
Outline: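 Vehicle-treated cultures served as the reference for growth inhibition in a yeast strain carrying DNA damage repair alterations exposed to each compound.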

Row | Compound | growth inhibition [%]
1 | Nc1nc(N)nc(-c2ccc([N+](=O)[O-])o2)n1 | 41.6
2 | O=C(O)CC1C(=O)OC2C3COC(=O)c4cc(O)c(O)c(O)c4-c4c(cc(O)c(O)c4O)C(=O)OC2C(OC(=O)c2cc(O)c(O)c4c2C1C(O)C(=O)O4)C(OC(=O)c1cc(O)c(O)c(O)c1)O3 (stereo unspecified) | -6.15
3 | CSc1ncnc2c1ncn2CCC(=O)O | -19.4
4 | CCN(CC)C(=O)C(C)n1cc(C)c(=O)[nH]c1=O (stereo unspecified) | -3.85
5 | Cc1ccc(C(=O)c2ccccc2)cc1 | -1.7
6 | Nc1cnccc1NCC(O)c1ccccc1 (stereo unspecified) | -8.6
7 | N#Cc1cc([N+](=O)[O-])ccc1NC(=O)/C(=N\NC(=O)c1ccncc1)C(c1cnc2ccc([N+](=O)[O-])cc2n1)[N+](=O)[O-] (stereo unspecified) | 2.75
8 | C=C(CN(C)C)c1ccccn1 | -17.6
9 | Nc1ccc(N=Nc2ccc(OCCN(CCO)CCO)cc2)c(N)n1 | 15.7
10 | CC1Cn2c(nccc2=O)S1 (stereo unspecified) | -29.1
11 | CC(C)C1c2ccccc2C(=O)C1C(N)=O (stereo unspecified) | -10.4
12 | CCN(CC)S(=O)(=O)c1ccc(N)cc1 | 8.4
13 | CC(C)C(N)C(=O)NCC(=O)NCC(=O)O (stereo not drawn) (H-[ξV]-Gly-Gly-OH) | -23.4
14 | CN1CC2(CO)C(c3ccccn3)N(C)C(c3ccccn3)C(CO)(C1)C2O (stereo unspecified) | 10.8
15 | CCCCN1C(=O)c2cc(=O)[nH]c(O)c2C1C (stereo unspecified) | 3.25
16 | CCCCCN(CCCCC)CC(O)c1cc(-c2ccccc2)nc2c(Cl)cc(Cl)cc12 (stereo unspecified) | 39.1

Source: PubChem BioAssay (NCI)
